Screening results as filed in PubChem BioAssay.
G9a inh = blocks human histone lysine methyltransferase G9a; Potency, µM (doses to about 102 µM), inactives show top-dose activity, negative = inhibition, usual class: inhibitors; G9a H3K9 monomethylation, AlphaScreen, 2 h; AID 504332; Q96KQ7; actives 8.8% (n = 350,000); note: % is set by controls: 0 for no effect and ±100 for the full control effect; nearly all actives have a fitted effect of over 75% in size
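G9a (20 nM) preincubated 15 min RT with compounds, then 500 nM biotinylated H3K9 peptide and 20 uM SAM added; 2 h RT reaction. Monomethyl-H3K9 product detected by AlphaScreen with anti-H3K9me1 antibody, streptavidin donor and anti-rabbit IgG acceptor beads.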
HP1b binding inh = inhibitors of HP1-beta chromodomain binding to methylated histone tails; P83916; AlphaScreen HP1-beta / biotin-H3K9me3 peptide binding; Potency, µM (highest dose often 114 µM), inactives show top-dose activity change, negative = inhibition, usual class: inhibitors; actives 0.56% (n = 390,000); AID 540317; note: nearly all actives have a fitted effect of over 70% in size
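Compound inhibition of the preformed complex between 50 nM HP1-beta and 50 nM biotinylated H3K9me3 peptide was read by AlphaScreen. Buffer was PBS pH 7.4 with 0.01% Tween-20. Incubations ran 30 min at room temperature, with 10 ug/mL donor/acceptor beads.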
BAZ2B block = inhibitors of human BAZ2B bromodomain; Q9UIF8; AlphaScreen BAZ2B-H3K14Ac peptide displacement; Potency, µM (titrated, usually from 114 µM), for inactives: at the top dose activity change, negative = inhibition, hits mostly inhibitors; actives 4.4% (n = 360,000); note: % is set by controls: 0 for no effect and ±100 for the full control effect; nearly all actives have a fitted effect of over 60% in size
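Inhibition is scored as reduced AlphaScreen emission. The BAZ2B/b-H3(5-23)K14Ac complex (50 nM each) in PBS pH 7.4, 0.01% Tween-20 meets compound (up to 110 uM) for 30 min at RT before bead addition.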
PLK1 PBD block = blocks phosphopeptide binding to human PLK1 polo-box domain | P53350 | Plk1 PBD binding of FITC phosphopeptide, fluorescence polarization | Potency, µM, inactives show max response, negative = inhibition, most hits filed as inhibitors | actives 2.8% (n = 360,000) | AID 720504; note: series mostly up to about 57 µM; % is set by controls: 0 for no effect and ±100 for the full control effect; nearly all actives have a fitted effect of over 65% in size
Sfp PPTase inh = Sfp phosphopantetheinyl transferase inhibition. Q9F4F7. Biochemical Sfp PPTase activity, qHTS. Potency, µM, inactives show largest response in the series, negative = inhibition, usual class: inhibitors. actives 3.5% (n = 310,000);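 note: the enzyme is Sfp with the accession as filed and its product quenches rhodamine fluorescence; 0% = enzyme reaction without inhibitor and -100% = no enzyme wells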
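With Hepes-Na pH 7.6 buffer containing 10 mM MgCl2, Sfp (15 nM) modified BHQ-2-YbbR (12.5 uM) using rhodamine-CoA (5 uM). Two reads 30 minutes apart at 525/598 nm yielded each well's rate.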
JMJD2A Tudor inh = JMJD2A Tudor domain (human) inhibition; Potency, µM (doses to about 114 µM), inactives show top-dose activity change, negative = inhibition, hits mostly inhibitors; AlphaScreen JMJD2A-Tudor / H3K4me3 peptide binding; actives 4.4% (n = 390,000); note: % is set by controls: 0 for no effect and ±100 for the full control effect; nearly all actives have a fitted effect of over 50% in size
Target sequence (O75164 whole entry, looked up, the tested form may be a part): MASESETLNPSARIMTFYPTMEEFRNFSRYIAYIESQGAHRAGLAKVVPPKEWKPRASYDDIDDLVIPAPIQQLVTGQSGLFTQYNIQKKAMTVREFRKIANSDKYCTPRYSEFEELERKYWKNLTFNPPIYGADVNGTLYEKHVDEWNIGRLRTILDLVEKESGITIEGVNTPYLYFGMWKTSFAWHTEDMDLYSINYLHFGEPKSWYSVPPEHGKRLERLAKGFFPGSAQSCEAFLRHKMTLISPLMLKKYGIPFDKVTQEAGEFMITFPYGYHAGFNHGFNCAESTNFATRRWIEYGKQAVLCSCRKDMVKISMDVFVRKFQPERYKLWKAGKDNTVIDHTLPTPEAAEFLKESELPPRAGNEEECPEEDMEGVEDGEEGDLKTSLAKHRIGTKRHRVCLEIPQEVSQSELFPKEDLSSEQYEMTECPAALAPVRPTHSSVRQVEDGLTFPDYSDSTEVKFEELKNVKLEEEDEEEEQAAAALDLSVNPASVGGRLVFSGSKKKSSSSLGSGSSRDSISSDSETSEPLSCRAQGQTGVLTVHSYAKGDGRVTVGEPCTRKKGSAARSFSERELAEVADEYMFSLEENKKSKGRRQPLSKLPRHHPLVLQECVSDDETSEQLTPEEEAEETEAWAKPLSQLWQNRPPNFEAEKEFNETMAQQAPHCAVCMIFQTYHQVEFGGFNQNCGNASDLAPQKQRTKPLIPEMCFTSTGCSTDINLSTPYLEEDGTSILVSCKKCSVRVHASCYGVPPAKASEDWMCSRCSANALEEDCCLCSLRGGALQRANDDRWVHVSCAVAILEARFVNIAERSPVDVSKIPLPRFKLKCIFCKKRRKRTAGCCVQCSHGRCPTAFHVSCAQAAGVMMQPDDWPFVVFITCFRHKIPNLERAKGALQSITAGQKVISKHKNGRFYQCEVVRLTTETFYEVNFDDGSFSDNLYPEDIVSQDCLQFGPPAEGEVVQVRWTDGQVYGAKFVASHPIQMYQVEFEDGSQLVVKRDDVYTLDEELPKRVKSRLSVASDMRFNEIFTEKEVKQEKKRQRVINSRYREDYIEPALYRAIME
* = called active by the depositor; ? = inconclusive; . = no result shown; [ ] = another dose, or the depositor's remark. Most compounds without a hit are left out; they make up all but 12% or so of the library. Calls come from the whole dose curve; as a rule, active = well fitted curve in the direction sought with a large enough effect; inconclusive = small, poorly fitted or top-dose-only effect, or another doubt; inactive = no such curve, though single readings can be large; an effect the other way counts as inactive or inconclusive. Potency is the fitted concentration of half-maximal effect.

SMILES	G9a inh	HP1b binding inh	BAZ2B block	PLK1 PBD block	Sfp PPTase inh	JMJD2A Tudor inh
O=C(NC(=S)Nc1ccccc1[N+](=O)[O-])c1ccccc1	25µM*	?	-18%	-18%	28µM*	?
O=C1Nc2ccccc2/C1=C/c1ccccc1F	4%	4%	?	30µM*	-11%	?
CN(C)C(=O)c1ccc(-c2ccc3ncnc(N4CCC(C(=O)O)CC4)c3c2)cc1	-2%[0.501 µM]	.	.	.	8%	.
O=C(NCc1cccc(C(F)(F)F)c1)C1CC2Cn3c(nc4ccccc43)C2N1Cc1ccccc1 (configuration not stated)	.	32%	.	-6%	.	-20%
C=CC[C@@H](CC(=O)N[C@H](CO)Cc1ccccc1)C(=O)N[C@H](COC(=O)[C@@H](CC=C)CC(=O)OC(C)(C)C)Cc1ccccc1	.	54%	.	2%	.	-13%
N#CC1=C2SCN(Cc3ccco3)CN2C(=O)CC1c1ccccc1F (configuration not stated)	0.28µM*	45µM*	56µM*	27µM*	2µM*	5µM*
COCCC(=O)N1CCC(Oc2ccc(C(=O)N3CCCC(OC)C3)cc2)CC1 (configuration not stated)	29%	12%	2%	27µM*	19%	-23%
Cn1c(C(=O)N2CCN(c3ncccn3)CC2)cc2c(=O)n(C)c3ccccc3c21	45µM*	41%	-3%	-1%	40µM*	-2%
CN1CCc2cc(Cl)c(O)cc2C(c2ccccc2)C1 (configuration not stated)	29%[12.7 µM]	.	.	.	.	.
Brc1ccccc1/C=N/Nc1ccc2ccccc2n1	-14%[59 µM]	26%	-10%	-7%	40µM*	-24%
CCOC(=O)c1c(N)sc(C(=O)N(C)C)c1C	-29%[59 µM]	5%	10%	-13%	15%	5%
CC(=O)c1ccccc1OC(=O)COc1ccc(Cl)cc1C	95%	108%	33%	21µM*	-5%	-19%[11.4 µM]
CCN1CCC2(CC1)N=C(c1ccc(F)cc1)C(=S)N2	11µM*	43%	-4%	-14%	22µM*	-12%
CCn1c(O)c(/C=C/C=C/C=Nc2ccccc2)sc1=S	14µM*	?	?	?	?	?
Cc1nc2ccccc2cc1C(=O)NCc1ccc(F)cc1	20%[0.0925 µM]	39%	-1%	0%	16%	0%
CC(=O)Nc1ccc(S(=O)(=O)N2CCc3nc(-c4ccccc4)c4c(c3C2)CO[C@@H](C)C4)cc1	.	.	.	.	-2%	.
CCN(CC)CCC(O)(c1ccc2c(c1)OCO2)c1cc(OC)c(OC)c(OC)c1 (configuration not stated)	.	17%[57 µM]	.	2%	.	-4%
Cc1ccc(C)c(Cn2c(SCC(=O)NCc3ccccc3)nc3ccccc32)c1	-2%[12.7 µM]	26%	-9%	.	.	-1%
O=C(CSc1ncccn1)Nc1ccc2c(c1)OCO2	.	5%[57 µM]	.	1%	.	-18%
COc1ccc(N2CCN(C(c3ccccc3)c3nnc(-c4ccccc4Cl)o3)CC2)cc1 (configuration not stated)	13µM*	?	40µM*	.	.	50µM*
COc1ccccc1/C=C1/SC(=S)N(CCC(=O)Nc2cccnc2)C1=O	24%	24%	-2%	19%	17%	?
CN1C(=O)/C(=C2/C=CC=CN2C)OC1=S	32µM*	?	-11%	?	56µM*	-17%[57.1 µM]
CCOc1ccc(NC(=O)CSc2ncc(-c3ccc(F)cc3)n2Cc2ccco2)cc1	?	-18%	8.9µM*	-14%	18%	-18%[11.4 µM]
Cc1ccc(Cn2c(=O)n(Cc3ccc(Cl)cc3)c(=O)c3cccnc32)cc1	2%[59 µM]	31%	15%	.	.	1%
Cc1ccc(C(C)NC(=O)c2ccncc2)c(C)c1 (configuration not stated)	?	23%	-11%	-10%	19%	-8%
SMILES	G9a inh	HP1b binding inh	BAZ2B block	PLK1 PBD block	Sfp PPTase inh	JMJD2A Tudor inh
CCC(=O)NNc1nc2c(C)cccc2s1	?	30%	.	-6%	50µM*	-8%
Cc1nn(-c2ccccc2)c(C)c1C=O	41%[59 µM]	9%	1%	-5%	17%	-7%
C[C@@H](NC(=O)[C@@H]1Cc2ccccc2CN1)C(=O)Nc1ccc2c(c1)OCO2	?	4%	-38%	-6%	12%	-27%
CCOC(=O)CC(NCc1ccc(OC)c(OCC)c1)c1ccc(C)cc1 (configuration not stated)	-14%[12.7 µM]	4%	-15%	21µM*	1%	56µM*
S=C(NCCc1ccccc1)Nc1ccc(Nc2ccccc2)cc1	.	11µM*	8.9µM*	?	-16%	18µM*
COc1cc(/C=C2\SC(=S)NC2=O)ccc1OS(=O)(=O)c1ccccc1	11µM*	.	45µM*	.	50µM*	.
Cc1ccc(-c2csc(N3CCN(CCCn4c(-c5ccncc5)nc5ccccc54)CC3)n2)cc1	50µM*	?	?	-6%	-22%	?
CCc1cccc(NS(=O)(=O)c2c(C)nc3sc(CC)nn3c2=O)c1	-6%[59 µM]	45%	8%	-4%	-13%	-12%
Cc1cccc(NC(=S)N(Cc2ccc(Cl)cc2)Cc2ccc(C(=O)O)cc2)c1	-45%	18%	1%	-11%	3%	-15%
Cc1cc(NC(=O)CCN2C(=O)/C(=C\c3ccccc3Cl)SC2=S)no1	8%	33%	-6%	3%	50µM*	-6%
S=c1[nH]nc(-c2cc(-c3ccco3)[nH]n2)n1-c1cccc2ccccc12	4µM*	?	40µM*	?	10µM*	89µM*
CC(=O)N(c1ccccc1C)C1CCCC1	4%	30%	5%	3%	8%	-3%
N#Cc1nc(Nc2cccc(C(F)(F)F)c2)nc(NC2CCCC2)n1	.	.	.	.	.	-24%
COC(=O)C1=C(C)N(C)C(=O)NC1c1cc2c(cc1Br)OCO2 (configuration not stated)	.	13%	-7%	-8%	23%	-22%
